Inconclusive results are not listed. Activity calls are given as the source filed them. Unless noted, calls come from the whole dose curve.
Assays:
[1] = Nuclear factor erythroid 2-related factor 2/antioxidant responsive element (Nrf2/ARE) small molecule agonists: qHTS cell viability counter screen in human keratinocytes (AID 1919968; active = well fitted curve in the direction sought with a large enough effect in the repeat runs; an effect the other way counts as inactive or inconclusive; note: nearly all actives have a fitted effect of over 55% in size)
Summary of the method: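 KeratinoSens HaCaT cells, 1,500/well, preincubated 5 h, then exposed to compounds in DMSO for 23 h at 37 C/5% CO2. Viability read as CellTiter-Fluor fluorescence after 1 h, in the same wells as the ARE-luciferase read.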

[2] = target: Gonadotropin-releasing hormone receptor (Homo sapiens) (UniProt P30968); assay: Human gonadotropin-releasing hormone receptor (GnRHR) small molecule agonists, calcium flux assay in GnRHR-HEK293 cells (AID 1920063); note: nearly all actives have a fitted effect of over 35% in size
Summary of the method: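 HEK293 cells stably expressing human GnRHR were dye-loaded for 1 h at 37 C. Compound was added in agonist mode and fluorescence (Ex/Em 480/540) recorded kinetically for 3 min. Fifteen concentrations, triplicates.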

[3] = target: KiSS-1 receptor (Homo sapiens) (UniProt Q969F8); assay: Human kisspeptin (KISS1R) small molecule agonists, calcium flux assay in KISS1R-HEK293 cells (AID 1920064; active = well fitted curve in the direction sought with a large enough effect in the repeat runs; an effect the other way counts as inactive or inconclusive)
Summary of the method: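 HEK293 cells stably expressing human KISS1R were loaded with calcium dye for 1 h at 37 C, then given compound; fluorescence (Ex/Em 480/540) was read kinetically for 3 min. Fifteen concentrations, triplicate.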

[4] = G protein-coupled receptor (GPCR) small molecule agonists, calcium flux assay: HEK293 wild type cell line counter screen (AID 1920065)
Summary of the method: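 Wild-type HEK293 cells plated 18 h, loaded with calcium dye 1 h at 37 C, then compounds added in agonist mode (ATP as positive control). Kinetic fluorescence Ex/Em 480/540 recorded 3 min at 1 sec intervals; 15 concentrations, triplicate.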

[5] = p53 small molecule agonists, cell-based qHTS assay with human liver microsomes: qHTS cell viability counter screen (AID 1963579); note: nearly all actives have a fitted effect of over 45% in size; note: potency is the fitted concentration of half-maximal effect
Summary of the method: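 Viability of p53RE-bla cells is measured as CellTiter-Glo luminescence following a 16 h, 37 C incubation with compound, liver microsomes from human donors and NADPH.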

[6] = p53 small molecule agonists, cell-based qHTS assay with rat liver microsomes: qHTS cell viability counter screen (AID 1963580); note: nearly all actives have a fitted effect of over 45% in size
Summary of the method: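 p53RE-bla HCT-116 cells were exposed 16 h at 37 C to compounds with rat liver microsomes (0.5 mg/mL) and NADPH (0.5 mg/mL). Viability was measured in the same wells as ATP content by CellTiter-Glo luminescence.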

[7] = p53 small molecule agonists, cell-based qHTS assay: qHTS cell viability counter screen (AID 1963581); note: nearly all actives have a fitted effect of over 45% in size
Summary of the method: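 p53RE-bla HCT-116 cells, compounds added 5 h after plating and incubated 16 h at 37 C. Cytotoxicity measured in the same wells as intracellular ATP by CellTiter-Glo luminescence after 30 min at room temperature.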

[8] = target: 5-hydroxytryptamine receptor 2A (Homo sapiens) (UniProt P28223); assay: 5-hydroxytryptamine receptor 2A (HTR2A) small molecule antagonists, cell-based qHTS assay (AID 1963586); note: nearly all actives have a fitted effect of over 45% in size
Summary of the method: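 Antagonist-mode intracellular calcium assay: DOI (4 nM) added after 5 min compound pre-incubation at room temperature to dye-loaded HTR2A-CHO cells. Fluorescence followed for 3 min, sampled every second.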

[9] = target: 5-hydroxytryptamine receptor 2A (Homo sapiens) (UniProt P28223); assay: 5-hydroxytryptamine receptor 2A (HTR2A) small molecule agonists, cell-based qHTS assay (AID 1963587); note: nearly all actives have a fitted effect of over 30% in size
Summary of the method: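 CHO cells stably expressing human HTR2A, plated 18 h, loaded with calcium dye 1 h at 37 C. Agonist mode: compounds added and intracellular calcium fluorescence recorded kinetically for 2 min at 1 sec intervals.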

[10] = target: Muscarinic acetylcholine receptor M1 (Homo sapiens) (UniProt P11229); assay: Cholinergic receptor muscarinic 1 (CHRM1) small molecule antagonists, cell-based qHTS assay (AID 1963588); note: nearly all actives have a fitted effect of over 40% in size; note: potency is the fitted concentration of half-maximal effect
Summary of the method: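 CHRM1-CHO calcium-flux assay, antagonist mode. Cells were seeded 18 h, dye-loaded 1 h at 37 C and given compound for 5 min at RT, then acetylcholine was added at 50nM. FDSS fluorescence was read 3 min; 15 concentrations, three runs.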

[11] = target: Muscarinic acetylcholine receptor M1 (Homo sapiens) (UniProt P11229); assay: Cholinergic receptor muscarinic 1 (CHRM1) small molecule agonists, cell-based qHTS assay (AID 1963589); note: nearly all actives have a fitted effect of over 35% in size
Summary of the method: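 CHO cells stably expressing human CHRM1 were loaded with calcium dye for 1 h at 37 C, then compound was added in agonist mode. Intracellular calcium fluorescence was followed kinetically at 1 s intervals. Fifteen concentrations were tested in three independent runs.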

[12] = cAMP Responsive Elements (CRE) small molecule agonists, cell-based qHTS assay (AID 1963590)
Summary of the method: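 CRE-bla HEK 293T cells, 2,000/well in DMEM with 10% dialyzed FBS and 25 mM HEPES, pre-incubated 18 h at 37 C, then exposed to compound 3 h at 37 C. Beta-lactamase reporter read with LiveBLAzer B/G FRET substrate after 2 h at room temperature.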

[13] = target: Beta-2 adrenergic receptor (Homo sapiens) (UniProt P07550); assay: Adrenergic beta2 receptor (ADRB2) small molecule antagonists, cell-based qHTS assay (AID 1963592); note: series mostly up to about 92 µM; nearly all actives have a fitted effect of over 50% in size
Summary of the method: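 Cells (CHO, stable ADRB2 overexpression) incubated 18-20hr at 37C; compounds added from DMSO; agonist mix (1nM isoproterenol, 100uM IBMX, 25uM Ro-20-1724) added; 0.5hr RT; d2-cAMP and anti-cAMP-cryptate added; 1hr RT; 665/615 nm read.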

[14] = target: D(2) dopamine receptor (Homo sapiens) (UniProt P14416); assay: Dopamine D2 receptor (DRD2) small molecule agonists, cell-based qHTS assay (AID 1963594); note: nearly all actives have a fitted effect of over 35% in size
Summary of the method: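 HEK293 cells stably expressing human DRD2, pre-treated with PDE inhibitor Ro20-1724 (0.1 mM final) and compound 10 min at room temperature, then stimulated with NKH477 (200nM […]) for 30 min. cAMP read by HTRF (665/620 nm).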

[15] = target: D(2) dopamine receptor (Homo sapiens) (UniProt P14416); assay: Dopamine D2 receptor (DRD2) small molecule antagonists, cell-based qHTS assay (AID 1963595; active = well fitted inhibition curve with a large enough effect in the signal ratio in the repeat runs, with a control signal flat; the % refers to the signal ratio)
Summary of the method: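 Antagonist mode in DRD2-HEK293 cells: after compound addition with 0.1 mM Ro20-1724, cells received quinpirole (12 nM) and NKH477 (200 nM) for 30 min at room temperature; HTRF cAMP read after 1 h detection.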

[16] = cAMP Responsive Elements (CRE) small molecule antagonists, cell-based qHTS assay (AID 1963591; active = well fitted inhibition curve with a large enough effect in the signal ratio in the repeat runs, not every such curve was filed as active; the % refers to the signal ratio)
Summary of the method: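 CRE-bla HEK293T cells plated 18 h, then given compound plus NKH477 at 0.25 uM final for 3 h at 37C. Beta-lactamase reporter read with LiveBLAzer B/G FRET substrate after 2 h at room temperature.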

[17] = target: Beta-2 adrenergic receptor (Homo sapiens) (UniProt P07550); assay: Adrenergic beta2 receptor (ADRB2) small molecule agonists, cell-based qHTS assay (AID 1963593); note: potency is the fitted concentration of half-maximal effect;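 for activation: CHO cells stably overexpressing human ADRB2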
Summary of the method: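 CHO cells stably over-expressing ADRB2 were plated overnight at 37C, then dosed with compounds plus a stimulation mix containing 100uM IBMX and 25uM Ro-20-1724 for 0.5hr at room temperature. cAMP was measured by HTRF competition, 1hr.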

[18] = p53 small molecule agonists, cell-based qHTS assay (AID 1963582; active = well fitted activation curve with a large enough effect in the signal ratio in the repeat runs, not every such curve was filed as active; the % refers to the signal ratio)
Summary of the method: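 p53RE-bla reporter cells, compounds added in DMSO after 5 h plating, incubated 16 h at 37 C. Beta-lactamase read via 2 h room-temperature LiveBLAzer B/G FRET substrate, fluorescence intensity.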

[19] = p53 small molecule agonists, cell-based qHTS assay with rat liver microsomes (AID 1963578)
Summary of the method: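 Quantitative HTS of the Tox21 10K library: p53RE-bla cells, rat liver microsomes plus NADPH at 0.5 mg/mL final each, 16 h at 37 C, beta-lactamase fluorescence detection.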
% is set by controls: 0 for no effect and ±100 for the full control effect.

KiSS-1 receptor (Homo sapiens), sequence (Q969F8 whole entry, looked up): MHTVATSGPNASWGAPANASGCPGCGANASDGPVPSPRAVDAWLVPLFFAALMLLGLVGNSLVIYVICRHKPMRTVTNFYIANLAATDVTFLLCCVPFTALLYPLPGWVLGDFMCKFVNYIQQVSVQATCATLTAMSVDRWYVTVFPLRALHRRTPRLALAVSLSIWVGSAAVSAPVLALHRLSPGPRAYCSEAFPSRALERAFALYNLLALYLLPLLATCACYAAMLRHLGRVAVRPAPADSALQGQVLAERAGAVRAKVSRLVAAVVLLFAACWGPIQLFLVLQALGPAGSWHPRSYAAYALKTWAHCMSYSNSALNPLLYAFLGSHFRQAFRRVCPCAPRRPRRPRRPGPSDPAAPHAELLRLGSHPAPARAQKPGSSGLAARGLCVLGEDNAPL
Muscarinic acetylcholine receptor M1 (Homo sapiens), sequence (P11229 whole entry, looked up): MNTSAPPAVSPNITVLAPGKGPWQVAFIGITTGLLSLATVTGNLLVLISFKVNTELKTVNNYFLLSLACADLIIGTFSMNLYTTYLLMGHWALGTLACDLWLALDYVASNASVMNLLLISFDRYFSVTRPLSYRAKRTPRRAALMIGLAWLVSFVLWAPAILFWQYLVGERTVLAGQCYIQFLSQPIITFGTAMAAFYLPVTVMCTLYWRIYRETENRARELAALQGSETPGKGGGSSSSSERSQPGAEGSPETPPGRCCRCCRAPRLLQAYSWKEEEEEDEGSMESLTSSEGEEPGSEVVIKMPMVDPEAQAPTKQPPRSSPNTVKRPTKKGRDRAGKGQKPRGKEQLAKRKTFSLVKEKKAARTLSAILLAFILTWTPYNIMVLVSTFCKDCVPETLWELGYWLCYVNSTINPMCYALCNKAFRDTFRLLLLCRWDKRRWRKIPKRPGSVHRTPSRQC
D(2) dopamine receptor (Homo sapiens), sequence (P14416 whole entry, looked up): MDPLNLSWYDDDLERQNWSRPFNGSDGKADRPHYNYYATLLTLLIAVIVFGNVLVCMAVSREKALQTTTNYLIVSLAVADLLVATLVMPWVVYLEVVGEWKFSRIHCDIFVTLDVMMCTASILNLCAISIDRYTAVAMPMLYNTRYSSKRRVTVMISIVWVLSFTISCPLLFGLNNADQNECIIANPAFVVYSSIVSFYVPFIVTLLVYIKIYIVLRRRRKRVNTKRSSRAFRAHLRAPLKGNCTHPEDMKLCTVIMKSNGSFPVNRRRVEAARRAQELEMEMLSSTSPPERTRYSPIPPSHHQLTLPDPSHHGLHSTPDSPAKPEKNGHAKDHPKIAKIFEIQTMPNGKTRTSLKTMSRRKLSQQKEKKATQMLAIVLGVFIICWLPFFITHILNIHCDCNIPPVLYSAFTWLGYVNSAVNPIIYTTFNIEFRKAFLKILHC
5-hydroxytryptamine receptor 2A (Homo sapiens), sequence (P28223 whole entry, looked up): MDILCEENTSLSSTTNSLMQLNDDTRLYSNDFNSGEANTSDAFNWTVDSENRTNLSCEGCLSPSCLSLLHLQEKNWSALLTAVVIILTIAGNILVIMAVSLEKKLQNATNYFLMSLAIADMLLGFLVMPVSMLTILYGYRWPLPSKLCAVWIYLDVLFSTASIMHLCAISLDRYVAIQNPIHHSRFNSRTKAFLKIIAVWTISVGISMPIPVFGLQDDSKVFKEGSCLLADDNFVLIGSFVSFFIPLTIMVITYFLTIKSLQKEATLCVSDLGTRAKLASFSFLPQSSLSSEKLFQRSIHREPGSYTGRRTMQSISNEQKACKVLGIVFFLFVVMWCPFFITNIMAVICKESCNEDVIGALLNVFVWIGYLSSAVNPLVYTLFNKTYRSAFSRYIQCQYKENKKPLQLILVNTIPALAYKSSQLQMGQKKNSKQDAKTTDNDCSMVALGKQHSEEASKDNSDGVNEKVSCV
Beta-2 adrenergic receptor (Homo sapiens), sequence (P07550 whole entry, looked up): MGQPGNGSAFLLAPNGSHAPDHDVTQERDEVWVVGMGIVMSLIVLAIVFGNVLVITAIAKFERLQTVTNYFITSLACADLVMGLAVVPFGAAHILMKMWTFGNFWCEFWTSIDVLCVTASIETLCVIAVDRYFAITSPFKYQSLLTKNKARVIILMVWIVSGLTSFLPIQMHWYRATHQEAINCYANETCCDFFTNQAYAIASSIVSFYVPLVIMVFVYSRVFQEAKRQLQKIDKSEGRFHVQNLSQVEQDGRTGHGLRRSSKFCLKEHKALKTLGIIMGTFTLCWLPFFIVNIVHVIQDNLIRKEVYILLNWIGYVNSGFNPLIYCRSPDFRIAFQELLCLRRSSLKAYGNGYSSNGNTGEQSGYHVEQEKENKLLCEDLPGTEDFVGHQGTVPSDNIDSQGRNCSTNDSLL
Gonadotropin-releasing hormone receptor (Homo sapiens), sequence (P30968 whole entry, looked up): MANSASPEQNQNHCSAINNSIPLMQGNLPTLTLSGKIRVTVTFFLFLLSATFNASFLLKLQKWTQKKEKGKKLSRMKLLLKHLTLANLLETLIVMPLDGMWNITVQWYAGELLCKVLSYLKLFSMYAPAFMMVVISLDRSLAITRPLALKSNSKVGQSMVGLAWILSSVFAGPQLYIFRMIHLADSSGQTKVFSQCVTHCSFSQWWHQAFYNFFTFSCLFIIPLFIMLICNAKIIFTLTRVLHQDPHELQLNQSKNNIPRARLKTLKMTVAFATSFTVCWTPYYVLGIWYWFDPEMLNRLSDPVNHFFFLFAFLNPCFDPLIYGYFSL

C=C(C)c1cccc(C(=C)C)c1
inactive: Potency [1] | Potency [2] | Potency [3] | Potency [4] | Potency [5] | Potency [6] | Potency [7] | Potency [8] | Potency [9] | Potency [10] | Potency [11] | Potency [12] | Potency [13] | Potency [14] | Potency [15]

C[C@@H]1C[C@H]2[C@@H]3C[C@H](F)C4=CC(=O)C=C[C@]4(C)[C@@]3(F)[C@@H](O)C[C@]2(C)[C@@]1(O)C(=O)CO
inactive: Potency [1] | Potency [2] | Potency [3] | Potency [4] | Potency [5] | Potency [6] | Potency [7] | Potency [8] | Potency [9] | Potency [10] | Potency [11] | Potency [12] | Potency [16] | Potency [13] | Potency [17] | Potency [14] | Potency [15]

O=C1CCCN1C1CCCCC1
inactive: Potency [1] | Potency [2] | Potency [3] | Potency [4] | Potency [5] | Potency [6] | Potency [7] | Potency [8] | Potency [9] | Potency [10] | Potency [11] | Potency [12] | Potency [16] | Potency [13] | Potency [14] | Potency [15]

CCOC(=O)CC(O)(CC(=O)OCC)C(=O)OCC
inactive: Potency [1] | Potency [2] | Potency [3] | Potency [4] | Potency [5] | Potency [6] | Potency [7] | Potency [18] | Potency [8] | Potency [10] | Potency [11] | Potency [12] | Potency [16] | Potency [13] | Potency [17] | Potency [14] | Potency [15]

CSc1ccc(C=O)cc1
inactive: Potency [1] | Potency [2] | Potency [3] | Potency [4] | Potency [5] | Potency [6] | Potency [7] | Potency [8] | Potency [9] | Potency [10] | Potency [11] | Potency [12] | Potency [16] | Potency [13] | Potency [14] | Potency [15]

CC(C)C1=CC2=CC[C@@H]3[C@](C)(CCC[C@@]3(C)C(=O)O)[C@H]2CC1
inactive: Potency [1] | Potency [2] | Potency [3] | Potency [4] | Potency [5] | Potency [6] | Potency [7] | Potency [8] | Potency [9] | Potency [10] | Potency [11] | Potency [13] | Potency [14] | Potency [15]

C=C[Si](OC(C)=O)(OC(C)=O)OC(C)=O
inactive: Potency [1] | Potency [2] | Potency [3] | Potency [4] | Potency [19] | Potency [7] | Potency [8] | Potency [9] | Potency [10] | Potency [11] | Potency [12] | Potency [16] | Potency [13] | Potency [14] | Potency [15]

CCCCCCCCC(=O)OCC(C)OC(=O)CCCCCCCC (configuration not stated)
inactive: Potency [1] | Potency [2] | Potency [3] | Potency [4] | Potency [5] | Potency [6] | Potency [7] | Potency [8] | Potency [9] | Potency [10] | Potency [11] | Potency [12] | Potency [13] | Potency [15]

NNC(=O)OCc1ccccc1
inactive: Potency [1] | Potency [2] | Potency [3] | Potency [4] | Potency [5] | Potency [6] | Potency [7] | Potency [8] | Potency [9] | Potency [10] | Potency [11] | Potency [12] | Potency [16] | Potency [13] | Potency [14]

O=CN(CCO)CCO
inactive: Potency [1] | Potency [2] | Potency [3] | Potency [4] | Potency [5] | Potency [6] | Potency [7] | Potency [8] | Potency [9] | Potency [10] | Potency [11] | Potency [12] | Potency [16] | Potency [13] | Potency [14] | Potency [15]

CCN[C@H]1C[C@H](C)S(=O)(=O)c2sc(S(N)(=O)=O)cc21
inactive: Potency [1] | Potency [2] | Potency [3] | Potency [4] | Potency [5] | Potency [6] | Potency [7] | Potency [8] | Potency [9] | Potency [10] | Potency [11] | Potency [12] | Potency [16] | Potency [13] | Potency [17] | Potency [14] | Potency [15]

CC[N+](CC)(CC)CCOC(=O)C(C1CCCC1)C1CCCC1
inactive: Potency [1] | Potency [2] | Potency [3] | Potency [4] | Potency [5] | Potency [6] | Potency [7] | Potency [8] | Potency [9] | Potency [11] | Potency [13] | Potency [17] | Potency [14] | Potency [15]
active: Potency [10] 0.0016 µM

O=C(NO)c1ccccc1
inactive: Potency [1] | Potency [2] | Potency [3] | Potency [4] | Potency [19] | Potency [6] | Potency [11]
active: Potency [17] 20.7 µM

CCSCC
active: Potency [5] 19.3 µM
inactive: Potency [1] | Potency [2] | Potency [3] | Potency [4] | Potency [6] | Potency [7] | Potency [8] | Potency [9] | Potency [10] | Potency [11] | Potency [12] | Potency [16] | Potency [13] | Potency [14] | Potency [15]

O=c1[nH]c(=O)n([C@H]2C[C@H](O)[C@@H](CO)O2)cc1C(F)(F)F
inactive: Potency [1] | Potency [2] | Potency [3] | Potency [4] | Potency [5] | Potency [6] | Potency [7] | Potency [8] | Potency [9] | Potency [10] | Potency [11] | Potency [16] | Potency [13] | Potency [17] | Potency [14] | Potency [15]

CN(C)CCCN(C)C
inactive: activity change, negative = cytotoxicity [1] 3.36% [at 8.39 µM] | activity change [2] -0.775% [at 5.22 µM, active compounds read high] | activation [3] -0.798% [at 6.97 µM] | activation [4] -1.22% [at 5.23 µM] | activation [19] 5.56% [at 5.99 µM] | activity change, negative = cytotoxicity [5] -2.9% [at 5.99 µM] | activity change, negative = cytotoxicity [7] -23% [at 5.99 µM] | activation [18] 3.48% [at 5.99 µM] | activity, negative = inhibition [8] 12.1% [at 5.62 µM] | activation [9] -0.769% [at 7.02 µM] | activity, negative = inhibition [10] 1.9% [at 5.58 µM] | activation [11] -0.0477% [at 6.97 µM] | activity change, negative = inhibition [16] -6.12% [at 8.39 µM] | activity change, negative = inhibition [13] 3.37% [at 8.39 µM] | activity change, negative = inhibition [15] 3.98% [at 8.38 µM]

From PubChem BioAssay (Tox21)
